Assay [1] in a line: qHTS drug screen for cell cycle checkpoint inhibitors in PARPi-resistant BRCA-mutant ovarian cancer cell lines. (AID 1963452). The note with it: PEO1/OlaR viability, CellTiter-Glo luminescence, 96 h, stronger effect = lower value. A digest of the protocol: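 PEO1, PEO4 and PEO1/OlaR ovarian cancer cells, 600 per well, exposed 96 h at 37C to a dilution series. Viability read by CellTiter-Glo luminescence, normalized to DMSO and empty wells; activity summarized as Z-AUC.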
For orientation: Quantitative high-throughput screening tests each substance at several concentrations.

Assay [2] is described as follows: qHTS for identification of novel therapeutic agents for treatment of microphthalmiaassociated transcription factor (MiT) renal cell carcinoma (RCC) (AID 1963991).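 Note: curves scaled with 100% = DMSO viability and 0% = empty wells.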 As to conditions: CellTiter-Glo, 48 h, stronger effect = lower value. Summed up:
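UOK109/UOK124/UOK145 (TFE3 fusions, three partners); 500 cells/well; MIPE v4.0, 1912 cpds, 11 conc.; 48 h, 37 C; CellTiter-Glo, 15 min RT; lum. Norm.: DMSO 100%, empty 0%.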

Setting [3] is: measured here: PEO1 parental Z-AUC.
Setting [4] is: TFE3-RCC UOK109 viability, measured here: UOK109 Z-AUC.
The mark [5] stands for this setting: TFE3-RCC viability, measured here: UOK124 Z-AUC.
[6] abbreviates: TFE3-RCC viability, measured here: UOK145 Z-AUC.

Inconclusive results are not listed. Activity calls are given as the source filed them. Calls come from the whole dose curve.

As for `Cc1cc(NC(=O)Nc2ccc(N(C)C)cc2)c2cc(F)cc(F)c2n1`, the Z-AUC in assay [1] was -0.154 (inactive); in assay [1] (setting [3]), -0.66; in assay [1] (measured here: PEO4 Z-AUC), -0.472. The z-score in assay [2] (setting [4]) was 1.14; in assay [2] (setting [5]) it was 0.89; in assay [2] (setting [6]), 1.08.
With `CCOC(=O)N1c2ccc(C(F)(F)F)cc2[C@@H](N(Cc2cc(C(F)(F)F)cc(C(F)(F)F)c2)C(=O)OC)C[C@H]1CC`, the Z-AUC in assay [1] was -1 (inactive); in assay [1] (setting [3]) it was 0.195; in assay [1] (measured here: PEO4 Z-AUC), -0.682. In addition, the z-score in assay [2] (setting [4]) stood at 0.825; in assay [2] (setting [5]), 0.72; in assay [2] (setting [6]), 0.57.
As to `CN1C(=O)C[C@H](C(=O)N[C@@H](Cc2cnc[nH]2)C(=O)N2CCC[C@@H]2C(N)=O)NC1=O`, the results for the Z-AUC in assay [1], in assay [1] (setting [3]) and in assay [1] (measured here: PEO4 Z-AUC) were 0.875 (inactive), 1.25 and 1.02, respectively. Besides, the z-score in assay [2] (setting [4]) came out at 0.71; in assay [2] (setting [5]), 0.308; in assay [2] (setting [6]), 0.628.
Consider `C[C@@H]1C[C@H]2[C@@H]3CCC4=CC(=O)C=C[C@]4(C)[C@@]3(F)[C@@H](O)C[C@]2(C)[C@@]1(O)C(=O)CO`, for which the values for the Z-AUC in assay [1], in assay [1] (setting [3]) and in assay [1] (measured here: PEO4 Z-AUC) were 0.337 (inactive), 1.75 and 0.58, respectively. The z-score in assay [2] (setting [4]) is 0.745; in assay [2] (setting [5]), 0.108; in assay [2] (setting [6]), -1.45.
Take `N[C@@H](CC(=O)N1CCn2c(nnc2C(F)(F)F)C1)Cc1cc(F)c(F)cc1F`: the values for the Z-AUC in assay [1], in assay [1] (setting [3]) and in assay [1] (measured here: PEO4 Z-AUC) were 0.69 (inactive), 0.734 and 0.789, respectively. Further, the results for the z-score in assay [2] (setting [4]), in assay [2] (setting [5]) and in assay [2] (setting [6]) were 0.736, 0.907 and 0.666, respectively.
`CC[C@H](C=C[C@@H](C)[C@H]1CC[C@H]2[C@@H]3CC=C4C[C@@H](O)CC[C@]4(C)[C@@H]3CC[C@]12C)C(C)C`: the Z-AUC in assay [1] is 0.764 (inactive); in assay [1] (setting [3]), 1.79; in assay [1] (measured here: PEO4 Z-AUC), 1.84. Moreover, the z-score in assay [2] (setting [4]) came out at 0.875; in assay [2] (setting [5]), 0.915; in assay [2] (setting [6]), 1.02.
In the case of `CC[C@H](C)n1cc(C)c2c(C(=O)NCc3c(C)cc(C)[nH]c3=O)cc(-c3ccc(N4CCNCC4)nc3)cc21`, the Z-AUC is 1.9 (inactive) in assay [1], 1.58 in assay [1] (setting [3]) and 1.72 in assay [1] (measured here: PEO4 Z-AUC).
Consider `CCC[C@H](N[C@@H](C)C(=O)N1[C@@H]2CCCC[C@H]2C[C@H]1C(=O)O)C(=O)OCC`, for which the Z-AUC in assay [1] was -0.443 (inactive); in assay [1] (setting [3]) it was -0.451; in assay [1] (measured here: PEO4 Z-AUC), -0.177. In addition, the z-score in assay [2] (setting [4]) came out at 0.586; in assay [2] (setting [5]), 0.337; in assay [2] (setting [6]), 0.752.
In the case of `Cc1nc2c([nH]1)CCN(C(=O)c1ccc(NC(=O)c3ccccc3-c3ccccc3)cc1)c1ccccc1-2`, the Z-AUC in assay [1] is 0.604 (inactive); in assay [1] (setting [3]) it was 0.56; in assay [1] (measured here: PEO4 Z-AUC), 0.851. In addition, the results for the z-score in assay [2] (setting [4]), in assay [2] (setting [5]) and in assay [2] (setting [6]) were -0.104, 0.486 and 0.369, respectively.
As for `COc1ccc(-c2nc3ccc(C4=NNC(=O)CC4C)cc3[nH]2)cc1` (centres undefined), the Z-AUC is -0.406 (inactive) in assay [1], -0.248 in assay [1] (setting [3]) and 0.0118 in assay [1] (measured here: PEO4 Z-AUC). Further, the figures for the z-score in assay [2] (setting [4]), in assay [2] (setting [5]) and in assay [2] (setting [6]) were 0.403, 0.3 and 0.145, respectively.
As to `CCCCC[C@H](O)C=C[C@H]1[C@H](O)CC(=O)[C@H]1CC=CCCCC(=O)O`, the values for the Z-AUC in assay [1], in assay [1] (setting [3]) and in assay [1] (measured here: PEO4 Z-AUC) were 1.09 (inactive), 0.516 and 0.73, respectively. The results for the z-score in assay [2] (setting [4]), in assay [2] (setting [5]) and in assay [2] (setting [6]) were 1.12, 0.597 and 0.962, respectively.
`CCN(CCO)CCCOc1ccc2c(Nc3cc(CC(=O)Nc4cccc(F)c4)[nH]n3)ncnc2c1`: the Z-AUC was -0.614 (inactive) in assay [1], -0.629 in assay [1] (setting [3]) and -1.66 in assay [1] (measured here: PEO4 Z-AUC). For the same molecule, the z-score in assay [2] (setting [4]) is 0.018; in assay [2] (setting [5]) it was 0.316; in assay [2] (setting [6]) it was 0.045.
On to `O=C(NCCCCN1CCOCC1)c1cc2ccccc2o1`, for which the Z-AUC in assay [1] was 1.41 (inactive); in assay [1] (setting [3]), 1.22; in assay [1] (measured here: PEO4 Z-AUC), 1.23. Moreover, the z-score in assay [2] (setting [4]) stood at 0.969; in assay [2] (setting [5]) it was 0.64; in assay [2] (setting [6]), 0.273.
For the molecule `COc1nc(C)cnc1NS(=O)(=O)c1cccnc1-c1ccc(-c2nnco2)cc1`, the Z-AUC in assay [1] is 1.25 (inactive); in assay [1] (setting [3]), 1.67; in assay [1] (measured here: PEO4 Z-AUC), 1.16. Besides, the z-score in assay [2] (setting [4]) was determined as 1.22; in assay [2] (setting [5]) it was 0.956; in assay [2] (setting [6]), 0.662.
Take `Cc1cn([C@@H]2C[C@@H](O)[C@H](CO)O2)c(=O)[nH]c1=O`: the Z-AUC is 0.721 (inactive) in assay [1], 0.778 in assay [1] (setting [3]) and 0.771 in assay [1] (measured here: PEO4 Z-AUC). Further, the figures for the z-score in assay [2] (setting [4]), in assay [2] (setting [5]) and in assay [2] (setting [6]) were 0.973, 1.9 and 0.117, respectively.
Consider `NCC1CCC(C(=O)O)CC1` (centres undefined), for which the figures for the Z-AUC in assay [1], in assay [1] (setting [3]) and in assay [1] (measured here: PEO4 Z-AUC) were -0.425 (inactive), -0.68 and -0.142, respectively. For the same molecule, the z-score worked out at 0.68 in assay [2] (setting [4]), 0.972 in assay [2] (setting [5]) and 0.669 in assay [2] (setting [6]).
As for `Cc1ccccc1-n1c(Cn2nc(-c3cccc(O)c3)c3c(N)ncnc32)nc2cccc(C)c2c1=O`, the figures for the Z-AUC in assay [1], in assay [1] (setting [3]) and in assay [1] (measured here: PEO4 Z-AUC) were -1.13 (inactive), -0.546 and -0.912, respectively.
Regarding `O=C(O)C1=CC(O)C(O)[C@H](O)C1` (some centres undefined), the Z-AUC is 1.17 (inactive) in assay [1], 1.52 in assay [1] (setting [3]) and 1.23 in assay [1] (measured here: PEO4 Z-AUC). In addition, the values for the z-score in assay [2] (setting [4]), in assay [2] (setting [5]) and in assay [2] (setting [6]) were 1.04, 0.866 and 0.319, respectively.
With `CCCCC(F)(F)[C@@]1(O)CC[C@H]2[C@H](CC(=O)[C@@H]2CCCCCCC(=O)O)O1`, the values for the Z-AUC in assay [1], in assay [1] (setting [3]) and in assay [1] (measured here: PEO4 Z-AUC) were -0.514 (inactive), 0.401 and 0.738, respectively. Also, the z-score in assay [2] (setting [4]) stood at 0.852; in assay [2] (setting [5]) it was 0.425; in assay [2] (setting [6]), 0.602.
As for `C[C@H]1COC2=C1C(=O)C(=O)c1c2ccc2c1CCCC2(C)C`, the Z-AUC was 1.69 (inactive) in assay [1], 1.64 in assay [1] (setting [3]) and 1.41 in assay [1] (measured here: PEO4 Z-AUC). The z-score in assay [2] (setting [4]) is -0.0604; in assay [2] (setting [5]) it was -0.0946; in assay [2] (setting [6]) it was -0.271.
Turning to `c1ccc(CNc2nc(N3CCOc4ccccc43)nc3c2CCCC3)cc1`, the results for the Z-AUC in assay [1], in assay [1] (setting [3]) and in assay [1] (measured here: PEO4 Z-AUC) were 0.483 (inactive), 0.277 and 1.17, respectively. The z-score was determined as 0.901 in assay [2] (setting [4]), 0.197 in assay [2] (setting [5]) and 0.631 in assay [2] (setting [6]).
For `CCN1C[C@H](C)n2c(c(O)c3c(=O)n(Cc4ccc(F)c(Cl)c4)nc(C(=O)NC)c32)C1=O`, the z-score stood at 0.808 in assay [2] (setting [4]), 0.545 in assay [2] (setting [5]) and 2.87 in assay [2] (setting [6]).
For the molecule `O=c1[nH]c(=O)n([C@H]2C[C@@H](O)[C@@H](CO)O2)cc1I`, the z-score in assay [2] (setting [4]) stood at 0.108; in assay [2] (setting [5]), 0.166; in assay [2] (setting [6]), 0.313.
As for `CC[C@H]1OC(=O)[C@H](C)[C@@H](O[C@H]2C[C@@](C)(OC)[C@@H](O)[C@H](C)O2)[C@H](C)[C@@H](O[C@@H]2O[C@H](C)C[C@H](N(C)C)[C@H]2O)[C@](C)(O)C[C@H](C)C(=NOCOCCOC)[C@H](C)[C@@H](O)[C@]1(C)O`, the z-score in assay [2] (setting [4]) is 1.24; in assay [2] (setting [5]), -0.315; in assay [2] (setting [6]) it was 0.696.

Source of the values: PubChem BioAssay (NCATS).
